According to paper PMC4336329 (PLoS ONE, 2015):
Screen size: about 310,000 compounds; about 14,000 (4.5%) showed an effect of 50% or more. Effects have a minus sign here. Only a selection was taken, and strong results are over-represented in it overall.

target: human ether-à-go-go-related gene (hERG) potassium channel (human, UniProt Q12809); experiment: primary screen, population patch clamp on CHO cells stably expressing hERG; higher = less effect of the substance
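Note: peak tail current of the secondary pulse compared with the same well before compound.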

Chain of human ether-à-go-go-related gene (hERG) potassium channel (Q12809 whole entry, looked up): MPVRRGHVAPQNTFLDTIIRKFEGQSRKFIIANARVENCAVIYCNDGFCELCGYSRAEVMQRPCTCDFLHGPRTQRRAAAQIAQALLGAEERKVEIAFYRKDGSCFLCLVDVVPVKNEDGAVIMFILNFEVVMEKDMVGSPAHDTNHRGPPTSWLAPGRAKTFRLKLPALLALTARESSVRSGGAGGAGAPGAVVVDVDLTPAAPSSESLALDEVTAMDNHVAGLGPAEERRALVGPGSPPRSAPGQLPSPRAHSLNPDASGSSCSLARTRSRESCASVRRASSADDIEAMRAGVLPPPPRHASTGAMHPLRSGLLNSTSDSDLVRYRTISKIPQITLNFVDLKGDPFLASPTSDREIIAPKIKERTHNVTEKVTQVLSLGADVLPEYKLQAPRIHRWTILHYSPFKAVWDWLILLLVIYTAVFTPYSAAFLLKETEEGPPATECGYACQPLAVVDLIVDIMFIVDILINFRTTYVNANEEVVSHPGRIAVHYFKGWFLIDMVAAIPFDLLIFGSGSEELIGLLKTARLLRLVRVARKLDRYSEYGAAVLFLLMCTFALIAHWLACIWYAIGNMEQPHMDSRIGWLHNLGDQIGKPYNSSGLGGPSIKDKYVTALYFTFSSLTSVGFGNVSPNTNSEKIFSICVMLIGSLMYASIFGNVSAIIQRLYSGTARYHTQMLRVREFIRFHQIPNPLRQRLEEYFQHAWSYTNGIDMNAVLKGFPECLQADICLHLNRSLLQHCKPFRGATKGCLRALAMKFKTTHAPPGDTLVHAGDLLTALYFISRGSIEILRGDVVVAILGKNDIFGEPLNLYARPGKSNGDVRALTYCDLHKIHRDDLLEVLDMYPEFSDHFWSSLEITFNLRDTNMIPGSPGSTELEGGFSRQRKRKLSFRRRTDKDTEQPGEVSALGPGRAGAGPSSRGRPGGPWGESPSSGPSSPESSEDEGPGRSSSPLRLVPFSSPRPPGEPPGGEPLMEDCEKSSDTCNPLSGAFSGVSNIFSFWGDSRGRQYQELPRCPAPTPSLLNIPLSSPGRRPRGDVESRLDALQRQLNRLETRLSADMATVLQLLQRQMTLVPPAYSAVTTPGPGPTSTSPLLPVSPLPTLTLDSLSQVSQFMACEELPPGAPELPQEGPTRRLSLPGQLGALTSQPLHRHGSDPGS

SMILES | hERG current change (%, negative = inhibition) at 10uM [%]
CC1Cc2ccccc2N1C(=S)NC(=O)c1ccco1 (centres unmarked) | 16.2
CC(C)Oc1ccc(CN2CCCC(CO)(Cc3ccccc3)C2)cc1CO (centres unmarked) | -43.1
Cn1c(SCCCC(=O)c2ccc(F)cc2)nnc1-c1ccncc1 | -59.6
CC(c1ccccc1)n1c(CCCO)nc2ccccc21 (centres unmarked) | -2.26
CCOC(=O)/C(C#N)=C/C=C1\C=Cc2ccccc2N1CC | 7.18
CCN(CC(=O)NCc1ccc(F)cc1)CC(=O)Nc1cc(S(=O)(=O)N(C)C)ccc1C | -75.6
COc1c(C)cccc1C(=O)NCc1ccc2c(c1)OCO2 | -2.64
CSc1ncc(CN2CCc3c([nH]c4ccccc34)C2c2cccc(C)n2)cn1 (centres unmarked) | -13.8
CCc1ccc(N(C(=O)c2csnn2)C(C(=O)NC(C)(C)C)c2ccccn2)cc1 (centres unmarked) | -42.7
CCOC(=O)c1ccc(NC(=O)N2CCCCC2)cc1 | 3.33
COc1ccc(CC(=O)N2CCc3cc(OC)c(OC)cc3C2O)cc1OC (centres unmarked) | 8.05
Cc1cccc(C)c1Nc1c(-c2ccc(N3CCOCC3)cc2)nc2ncccn12 | -19
CCN(CC)C(=O)/C(=C\c1cccc([N+](=O)[O-])c1)NC(=O)c1ccco1 | -24
O=C(CSc1ncnc2sc3c(c12)CCCC3)c1ccco1 | 6.66
COc1ccc(OCc2cccc(C(=O)Nn3cc([N+](=O)[O-])cn3)c2)cc1 | -15.6
COc1ccc(NC(=O)CCNS(=O)(=O)c2ccc3c(c2)CCC(=O)N3)cc1 | -2.85
O=C(CSc1nnc(CNC(=O)c2ccco2)o1)Nc1ccc(F)cc1F | 8.95
CC(C)=CCN1CCN(C/C(Cl)=C/c2ccccc2)CC1CCO (centres unmarked) | -26.9
CCN1CCN(Cc2ccc(NC(=O)Nc3ccc(SC)cc3)cc2)CC1 | -44.5

SMILES | hERG current change (%, negative = inhibition) at 10uM [%]
Oc1ccccc1C1=Nc2ncnn2C(c2ccccc2)C1 (centres unmarked) | -16.6
CC(C)Cc1ccc(CN2CCCC(NC(=O)CCn3cnnn3)C2)cc1 (centres unmarked) | -46.2
CN(C)/C=C/C(=O)c1ccc(N2CCN(c3ncc(C(F)(F)F)cc3Cl)CC2)cc1 | -6.08
Cc1nn(C)c(C(=O)N2CCN(C(=O)c3ccco3)CC2)c1[N+](=O)[O-] | 8.95
CC(c1ccccc1)N1CC(C(=O)N2CCN(c3ccccc3)CC2)CC1=O (centres unmarked) | -27.2
O=C(C1=C[C@@H](c2coc3ccccc3c2=O)C[C@@H](OCCCCO)O1)N1CCN(Cc2ccccc2)CC1 | -57.9
COc1ccc(/C=N/NC(=O)c2ccc(O)cc2)cc1CN1CCCc2ccccc21 | 0.817
CCOC(=O)C1(CCOc2ccccc2)CCN(Cc2ccc(O)c(Cl)c2)CC1 | -53
C=CCNC(=O)C1(c2ccccc2)CC1(Cl)Cl (centres unmarked) | -5.1
Cc1cc(C)n(CCNC(=O)C2CCC(=O)N(Cc3ccc(Cl)cc3)C2)n1 (centres unmarked) | 15.2
COc1ccc(NC(=O)CSc2nc3ccccc3c(=O)n2CCNC(C)=O)c(OC)c1 | -25.1
O=C(CSc1nnc(-c2ccncc2)n1Cc1ccco1)Nc1nccs1 | -27
O=C(NC1CCCCC1)c1ccc2snnc2c1 | 12.8
O=C(NC1CCCN(Cc2ccccc2F)C1)c1cccc(N2CCCC2=O)c1 (centres unmarked) | 4.16
O=C(O)C(=O)O.c1ccc(-c2cc(N3CCOCC3)nc3ccccc23)cc1 | -11.6
Cl.OCCNCc1cc(Br)ccc1OCc1ccccc1 | -55.7
COc1ccc(S(=O)(=O)N(C)c2ccc(C(=O)NC3CCCC3)cc2)cc1 | -83.7
COC(=O)CCC(=O)OC1(C)C(=O)C2=CN(C3CC3)C(c3ccc(OC)cc3)=CC2=C(Br)C1=O (centres unmarked) | 14.4
Cc1ccc(NC(=O)CN(C)C(=O)CSc2nc3ccccc3o2)cc1 | -20.5

SMILES | hERG current change (%, negative = inhibition) at 10uM [%]
CCC1CCCCN1C(=O)c1ccc(OC2CCN(C(=O)COC)CC2)cc1 (centres unmarked) | 6.08
O=C1[C@@H]2Cc3c([nH]c4ccccc34)C(c3ccc([N+](=O)[O-])cc3)N2C(=O)CN1C1CC1 (some centres unmarked) | -25.2
CCOc1ccccc1NC(=O)C1CCCN(c2c(CC)c(C)nc3ncnn23)C1 (centres unmarked) | -65.1
CCN(CC)CCNC(=O)c1cn(CC)c2ccc(S(=O)(=O)N3CCc4ccccc4C3)cc2c1=O | -59.4
c1ccc(-c2ccc(-c3ccccn3)s2)nc1 | -8.87
CC(O)(C#CCN1CCCCC1)c1ccccc1 (centres unmarked) | 1.9
Cl.Clc1cccc(OCCN2CCCC2)c1 | 2.13
CSc1sc(C(=O)N2CCCCC2)c(-c2cccs2)c1C#N | -27.7
O=C(NCC1CCCO1)c1cccc(Oc2c(Cl)cccc2[N+](=O)[O-])c1 (centres unmarked) | -0.562
COc1cc2c(cc1NC(=O)/C=C/c1ccccc1)oc1ccccc12 | 18.8
CC(C)C(=O)Nc1ccc(NC(=O)c2ccc([N+](=O)[O-])cc2Cl)cc1 | 5.02
Brc1ccc(-c2nnc3c4ccccc4nc(N4CCOCC4)n23)cc1 | -8.42
CCN(CC(=O)NCc1cccs1)C(=O)c1ccc(NS(=O)(=O)c2cccc([N+](=O)[O-])c2)cc1 | -19.7
COc1ccc(CNC(=O)OCCN2CCN(S(=O)(=O)c3ccc(C)cc3)CCC2=O)cc1 | -35.9
CCS(=O)(=O)c1ccc(-c2cccc(NC(=O)COc3ccccc3)c2)nn1 | 6.57
O=C1CN(C(=O)c2ccccc2F)C(c2ccc(F)cc2)c2cc(F)ccc2N1 (centres unmarked) | -11.7
Cc1cc(N2CCOCC2)nc2ccc(NC(=S)NCc3ccc4c(c3)OCO4)cc12 | -68.5
C/C(=C\C(=O)c1cccnc1)Nc1ccc(O)cc1 | -6.35
